25 compounds from ChEMBL document CHEMBL5308504, “Tm Shift (DSF) assay results for EUbOPEN Chemogenomics Library” (2023) can be followed below.

Common to all, as to settings: Compound concentration 20.0 uM, Protein concentration 2.0 uM, Result type QC Liability
Experiment [1] addresses Tyrosine-protein kinase ABL1 (Homo sapiens) (UniProt P00519).
Experiment [2] addresses Cyclin-dependent kinase 2 (Homo sapiens) (UniProt P24941).
Experiment [3] addresses Casein kinase I isoform delta (Homo sapiens) (UniProt P48730).
Experiment [4] concerns the target Glycogen synthase kinase-3 beta (Homo sapiens) (UniProt P49841).
For experiment [5], the target named is Mitogen-activated protein kinase 1 (Homo sapiens) (UniProt P28482).
For experiment [6], the target named is T1, Aurora kinase A (Homo sapiens) (UniProt O14965).
T1 sequence (whole entry): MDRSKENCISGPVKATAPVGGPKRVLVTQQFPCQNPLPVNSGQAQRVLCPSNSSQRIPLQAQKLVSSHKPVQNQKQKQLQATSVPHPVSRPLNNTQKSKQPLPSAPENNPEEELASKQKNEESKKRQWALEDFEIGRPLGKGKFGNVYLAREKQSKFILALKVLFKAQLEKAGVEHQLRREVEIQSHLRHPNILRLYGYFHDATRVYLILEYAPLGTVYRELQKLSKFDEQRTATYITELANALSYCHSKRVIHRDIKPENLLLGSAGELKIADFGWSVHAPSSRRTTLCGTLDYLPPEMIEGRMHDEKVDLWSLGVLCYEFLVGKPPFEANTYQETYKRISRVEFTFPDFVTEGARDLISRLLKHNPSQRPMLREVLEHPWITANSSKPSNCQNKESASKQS

Each structure is given as a SMILES string. Where “and” joins values, the source holds several entries; their conditions need not be identical. Equal values may be shown once.

Glycogen synthase kinase-3 beta (Homo sapiens), sequence (P49841 whole entry, looked up): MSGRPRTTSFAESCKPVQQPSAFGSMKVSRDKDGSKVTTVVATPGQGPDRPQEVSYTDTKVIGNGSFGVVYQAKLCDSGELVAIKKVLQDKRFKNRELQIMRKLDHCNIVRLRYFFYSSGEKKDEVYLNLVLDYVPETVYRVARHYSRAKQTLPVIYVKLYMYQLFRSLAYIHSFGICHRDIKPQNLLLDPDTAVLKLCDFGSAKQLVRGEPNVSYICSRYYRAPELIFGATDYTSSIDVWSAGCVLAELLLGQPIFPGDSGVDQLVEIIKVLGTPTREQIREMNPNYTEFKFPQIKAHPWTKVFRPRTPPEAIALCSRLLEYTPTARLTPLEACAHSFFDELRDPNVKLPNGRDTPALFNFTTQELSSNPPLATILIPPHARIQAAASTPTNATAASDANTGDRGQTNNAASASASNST
Tyrosine-protein kinase ABL1 (Homo sapiens), sequence (P00519 whole entry): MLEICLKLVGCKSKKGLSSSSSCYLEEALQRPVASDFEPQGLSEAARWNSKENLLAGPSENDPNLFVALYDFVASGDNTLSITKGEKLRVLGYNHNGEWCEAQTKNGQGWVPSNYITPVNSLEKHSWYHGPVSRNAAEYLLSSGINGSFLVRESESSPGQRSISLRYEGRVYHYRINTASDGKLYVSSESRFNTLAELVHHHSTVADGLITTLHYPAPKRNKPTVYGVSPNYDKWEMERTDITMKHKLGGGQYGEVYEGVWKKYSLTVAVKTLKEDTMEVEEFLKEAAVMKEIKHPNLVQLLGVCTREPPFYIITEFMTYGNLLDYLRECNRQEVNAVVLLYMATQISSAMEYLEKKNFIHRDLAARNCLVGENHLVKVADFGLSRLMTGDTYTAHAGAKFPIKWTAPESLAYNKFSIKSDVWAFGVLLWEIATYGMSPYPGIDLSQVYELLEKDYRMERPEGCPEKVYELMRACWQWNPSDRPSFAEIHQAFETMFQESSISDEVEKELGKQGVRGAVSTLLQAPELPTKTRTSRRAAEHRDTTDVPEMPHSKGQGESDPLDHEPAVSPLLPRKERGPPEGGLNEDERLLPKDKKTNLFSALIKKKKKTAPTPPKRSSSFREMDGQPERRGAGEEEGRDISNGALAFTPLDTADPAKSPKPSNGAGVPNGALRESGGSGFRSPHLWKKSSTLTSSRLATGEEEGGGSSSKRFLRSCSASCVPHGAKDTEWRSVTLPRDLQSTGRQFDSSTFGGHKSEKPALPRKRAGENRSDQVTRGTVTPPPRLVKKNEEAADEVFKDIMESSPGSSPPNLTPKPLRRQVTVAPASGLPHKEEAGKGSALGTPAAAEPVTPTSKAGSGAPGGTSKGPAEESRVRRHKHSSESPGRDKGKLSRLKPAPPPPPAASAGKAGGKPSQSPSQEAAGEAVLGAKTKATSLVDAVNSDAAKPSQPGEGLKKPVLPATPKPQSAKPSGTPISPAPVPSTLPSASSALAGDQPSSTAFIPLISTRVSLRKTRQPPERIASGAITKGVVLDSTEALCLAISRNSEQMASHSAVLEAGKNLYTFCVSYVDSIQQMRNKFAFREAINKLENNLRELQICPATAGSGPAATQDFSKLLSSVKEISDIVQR
Mitogen-activated protein kinase 1 (Homo sapiens), sequence (P28482 whole entry): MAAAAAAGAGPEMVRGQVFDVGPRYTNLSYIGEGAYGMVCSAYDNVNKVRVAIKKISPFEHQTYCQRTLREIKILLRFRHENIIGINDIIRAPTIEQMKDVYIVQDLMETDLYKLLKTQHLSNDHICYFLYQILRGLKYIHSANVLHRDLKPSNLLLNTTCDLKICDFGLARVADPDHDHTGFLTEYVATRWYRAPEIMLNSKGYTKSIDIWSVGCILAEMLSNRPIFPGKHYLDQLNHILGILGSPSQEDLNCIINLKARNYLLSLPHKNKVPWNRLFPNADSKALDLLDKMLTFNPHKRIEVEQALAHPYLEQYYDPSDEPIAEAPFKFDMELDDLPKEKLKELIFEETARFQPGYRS
Casein kinase I isoform delta (Homo sapiens), sequence (P48730 whole entry, looked up, canonical isoform): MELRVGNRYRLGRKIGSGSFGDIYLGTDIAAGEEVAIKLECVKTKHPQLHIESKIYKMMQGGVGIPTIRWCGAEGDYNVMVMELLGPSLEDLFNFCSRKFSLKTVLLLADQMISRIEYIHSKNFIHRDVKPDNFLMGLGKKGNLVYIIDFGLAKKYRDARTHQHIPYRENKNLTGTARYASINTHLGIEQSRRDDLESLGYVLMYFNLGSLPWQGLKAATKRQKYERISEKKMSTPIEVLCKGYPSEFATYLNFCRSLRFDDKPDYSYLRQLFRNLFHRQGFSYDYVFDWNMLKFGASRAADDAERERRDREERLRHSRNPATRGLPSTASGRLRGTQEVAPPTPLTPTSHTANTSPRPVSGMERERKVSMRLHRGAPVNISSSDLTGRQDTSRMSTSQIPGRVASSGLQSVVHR

In the case of `Oc1c(-c2cccnc2)cnn1-c1ccccn1`, the ΔTm (in general, the shift of the melting midpoint relative to a reference) in experiment [1] is -0.25 °C; in experiment [2] it was 0.31 °C; in experiment [3], 0.78 °C; in experiment [4], -0.42 °C; in experiment [5], 0.36 °C; in experiment [6], -0.05 °C.

Regarding `COC(=O)c1sccc1S(=O)(=O)Nc1ccc(Nc2ccccc2)cc1OC`, the shift in melting temperature (ΔTm) is 0.48 °C in experiment [1]; 0.72 °C in experiment [2]; 0.45 °C in experiment [3]; -0.37 °C in experiment [4]; -2.78 °C in experiment [5]; -2.34 °C in experiment [6].

`CS(=O)(=O)NCC[C@H](NC(=O)c1cncc2c1cnn2-c1ccc(F)cc1)c1ccnc(S(C)(=O)=O)c1`: the ΔTm in experiment [1] is -0.12 °C; in experiment [2], -0.17 °C; in experiment [3], 0.57 °C; in experiment [4], -1.34 °C; in experiment [5], 0.26 °C; in experiment [6], 0.06 °C.

In the case of `Cc1cccc(CC(=O)N2CCc3c2ccc(-c2cn(C)c4ncnc(N)c24)c3F)n1`, the ΔTm was 2.48 °C in experiment [1]; 0.14 °C in experiment [2]; 0.49 °C in experiment [3]; -0.92 °C in experiment [4]; 0.15 °C in experiment [5]; 0.37 °C in experiment [6].

Turning to `CN1C(=O)Cc2ccc(-c3ccc(C[C@@H](C#N)NC(=O)[C@H]4N[C@@H]5CC[C@H]4C5)c(F)c3)cc21`, the ΔTm in experiment [1] stood at 0.24 °C; in experiment [2], 0.52 °C; in experiment [3] it was 0.41 °C; in experiment [4], 0.41 °C; in experiment [5] it was 0.5 °C; in experiment [6], 0.8 °C.

Consider `Cc1cc2ncnn2cc1Nc1ncc2c(n1)n(C1CCOCC1)c(=O)n2C`, for which the ΔTm in experiment [1] is -0.11 °C; in experiment [2], 0.84 °C; in experiment [3], 0.63 °C; in experiment [4] it was 1.17 °C; in experiment [5] it was 1.17 °C; in experiment [6], 0.06 °C.

As for `Cc1cc(=O)n(C)c2cc(N3C(=O)CC[C@H](NS(=O)(=O)CC(C)C)[C@H]3c3ccc(Cl)cc3)ccc12`, the shift in melting temperature (ΔTm) was 0.08 °C in experiment [1]; 0.6 °C in experiment [2]; -0.11 °C in experiment [3]; -0.55 °C in experiment [4]; 0.38 °C in experiment [5]; 0.15 °C in experiment [6].

In the case of `COc1ccc2c(O[C@@H]3C[C@H]4C(=O)N[C@]5(C(=O)O)CC5/C=C\CCCCC[C@H](NC(=O)OC5CCCC5)C(=O)N4C3)cc(-c3csc(NC(=O)C(C)C)n3)nc2c1C` (stereo not given in full), the thermal shift (ΔTm) in experiment [1] was 0.27 °C [middle of 4 runs]; in experiment [2], 0.77 °C [middle of 4 runs]; in experiment [3], 0.4 °C [middle of 4 runs]; in experiment [4] it was -0.22 °C [middle of 4 runs]; in experiment [5] it was 0.48 °C [middle of 4 runs]; in experiment [6], 0.2 °C [middle of 4 runs].

Consider `CNC(=O)COc1cc2cc(Nc3nc(N4CCC(C(=O)N(C)C)CC4)ncc3Cl)cc(OC)c2n(C)c1=O`, for which the ΔTm in experiment [1] was -0.18 °C; in experiment [2], -0.4 °C; in experiment [3], 0.17 °C; in experiment [4] it was -0.71 °C; in experiment [5], 0.01 °C; in experiment [6], -0.26 °C.

Regarding `Cc1nccc(COC(=O)N2C[C@@H]3[C@@H](CNC(=O)c4ccc5[nH]nnc5c4)[C@@H]3C2)n1`, the shift in melting temperature (ΔTm) in experiment [1] was -0.16 °C; in experiment [2] it was 0.19 °C; in experiment [3] it was 0.34 °C; in experiment [4], 0.22 °C; in experiment [5], 0.26 °C; in experiment [6], -0.07 °C.

`N#Cc1ccc(C#CC[C@@H](C#N)NC(=O)[C@@H]2CCCCN2)cc1F`: the ΔTm in experiment [1] was -0.78 °C; in experiment [2], 0.23 °C; in experiment [3], 0.14 °C; in experiment [4], -0.69 °C; in experiment [5], 0.24 °C; in experiment [6], -0.05 °C.

Consider `C[C@@]1(Cc2ccc(C#N)cc2)C(=O)N(c2cc(Cl)cc(Cl)c2)c2ncc(C(=O)NC3(c4nc(C5CCC5)no4)CC3)n21`, for which the ΔTm was 0.13 °C in experiment [1]; -0.03 °C in experiment [2]; 3.08 °C in experiment [3]; 10.7 °C in experiment [4]; 3.07 °C in experiment [5]; 11.8 °C in experiment [6].

Turning to `O=C(O)C[C@H]1CCn2c1c(Sc1ccc(Cl)cc1)c1ccc(F)cc12`, the shift in melting temperature (ΔTm) was -1 °C in experiment [1]; -1.1 °C in experiment [2]; -0.47 °C in experiment [3]; 0 °C in experiment [4]; -0.38 °C in experiment [5]; -0.18 °C in experiment [6].

In the case of `C/C(=C\C(=O)Nc1ccccc1C(=O)O)c1ccc2ccccc2c1`, the thermal shift (ΔTm) was -0.72 °C in experiment [1]; -0.23 °C in experiment [2]; 0.09 °C in experiment [3]; 0 °C in experiment [4]; 0.8 °C in experiment [5]; 1.85 °C in experiment [6].

With `O=C1Nc2ccc(C(=O)c3ccco3)cc2C1=Cc1cc(Cl)c(O)c(Cl)c1`, the thermal shift (ΔTm) worked out at 4.46 °C in experiment [1]; 0.67 °C in experiment [2]; 3.71 °C in experiment [3]; 5.93 °C in experiment [4]; 0.54 °C in experiment [5]; 5.03 °C in experiment [6].

Take `Cc1cc2nc(N3CCC(C(=O)NC4CCCC4)CC3)n(C(C)C)c2cc1C`: the thermal shift (ΔTm) came to 0.22 °C in experiment [1]; 0.23 °C in experiment [2]; 0.04 °C in experiment [3]; 0.31 °C in experiment [4]; 0 °C in experiment [5]; 0.01 °C in experiment [6].

On to `CC(C)c1cnc(NC(=O)Cc2ccccc2)s1`, for which the ΔTm in experiment [1] was 1.04 °C; in experiment [2] it was 4.66 °C; in experiment [3], 2.55 °C; in experiment [4], 3.64 °C; in experiment [5] it was 0.91 °C; in experiment [6], -0.53 °C.

Consider `Cc1c(N2CCCC2)nc2ccc(Br)cc2c1C(=O)NC[C@H](CCC(=O)O)c1ccccc1Cl`, for which the shift in melting temperature (ΔTm) is -0.28 °C and -0.08 °C in experiment [1]; -0.21 °C and 0.71 °C in experiment [2]; -0.02 °C and 0.51 °C in experiment [3]; -0.57 °C and -1.1 °C in experiment [4]; -0.65 °C and 0.37 °C in experiment [5]; -0.24 °C and -0.2 °C in experiment [6].

In the case of `O=C(O)CCC/C=C\C[C@@H]1[C@@H](/C=C/[C@@H](O)COc2cccc(C(F)(F)F)c2)[C@H](O)C[C@@H]1O`, the ΔTm in experiment [1] is 0.54 °C; in experiment [2], 0.59 °C; in experiment [3], 0.07 °C; in experiment [4] it was 0.65 °C; in experiment [5], -0.39 °C; in experiment [6], -0.25 °C.

Turning to `CNC(=O)c1c[nH]c2ccc(Nc3nccc(-c4ccccn4)n3)cc12`, the ΔTm turned out to be 2 °C in experiment [1]; 1.28 °C in experiment [2]; 0.6 °C in experiment [3]; 2.67 °C in experiment [4]; 0.16 °C in experiment [5]; 1.47 °C in experiment [6].

In the case of `COc1ccc(CC[C@@H](OC(=O)[C@H]2CCCCN2C(=O)[C@@H](c2cc(OC)c(OC)c(OC)c2)C2CCCCC2)c2cccc(OCCN3CCOCC3)c2)cc1OC`, the ΔTm in experiment [1] is -1.34 °C; in experiment [2], -4.12 °C; in experiment [3], -1.85 °C; in experiment [4], -1.12 °C; in experiment [5], -0.42 °C; in experiment [6], -1.27 °C.

Turning to `N=C(N)NCCC[C@H](NC(=O)CC1(CC(=O)N2CCN(C3c4ccccc4NC(=O)c4ccccc43)CC2)CCCC1)C(=O)NCCn1c(=O)n(-c2ccccc2)n(-c2ccccc2)c1=O` (stereo not given in full), the thermal shift (ΔTm) in experiment [1] is -2.29 °C; in experiment [2], -1.3 °C; in experiment [3], -0.34 °C; in experiment [4] it was -1.99 °C; in experiment [5] it was -0.45 °C; in experiment [6], -0.47 °C.

Regarding `CN[C@@H]1CC[C@@H](c2ccc(Cl)c(Cl)c2)c2ccccc21`, the ΔTm in experiment [1] was -0.02 °C; in experiment [2], 0.01 °C; in experiment [3], 0.01 °C; in experiment [4], -0.7 °C; in experiment [5], 0 °C; in experiment [6] it was -0.47 °C.

`C[C@@H]1OCC2(CCN(c3cnc(Sc4ccnc(N)c4Cl)c(N)n3)CC2)[C@@H]1N`: the ΔTm was 0.58 °C in experiment [1]; 0.91 °C in experiment [2]; -0.25 °C in experiment [3]; 0.28 °C in experiment [4]; 0.06 °C in experiment [5]; -0.32 °C in experiment [6].

As for `O=C(O)C[C@H]1CC[C@H](c2ccc(NC(=O)c3nnc(Nc4ccc(F)c(F)c4)o3)cc2)CC1`, the ΔTm in experiment [1] is -0.04 °C; in experiment [2] it was 0.24 °C; in experiment [3], -0.9 °C; in experiment [4], -0.67 °C; in experiment [5], -2.59 °C; in experiment [6], 0.92 °C.
